# Measurements as given in ChEMBL document CHEMBL1961873, “Compounds: GSK PKIS; Assays: Nanosyn kinase panel” (2012).
# Key:
# [1] = target: Sphingosine kinase 1 (Homo sapiens) (UniProt Q9NYA1); conditions: at 1 µM;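 further: mean SPHK1 inhibition value reported from the GSK PKIS kinase panel screen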
# [2] = target: T1, Sphingosine kinase 2 (Homo sapiens) (UniProt Q9NRA0); conditions: at 0.1 µM
# T1 sequence (whole entry): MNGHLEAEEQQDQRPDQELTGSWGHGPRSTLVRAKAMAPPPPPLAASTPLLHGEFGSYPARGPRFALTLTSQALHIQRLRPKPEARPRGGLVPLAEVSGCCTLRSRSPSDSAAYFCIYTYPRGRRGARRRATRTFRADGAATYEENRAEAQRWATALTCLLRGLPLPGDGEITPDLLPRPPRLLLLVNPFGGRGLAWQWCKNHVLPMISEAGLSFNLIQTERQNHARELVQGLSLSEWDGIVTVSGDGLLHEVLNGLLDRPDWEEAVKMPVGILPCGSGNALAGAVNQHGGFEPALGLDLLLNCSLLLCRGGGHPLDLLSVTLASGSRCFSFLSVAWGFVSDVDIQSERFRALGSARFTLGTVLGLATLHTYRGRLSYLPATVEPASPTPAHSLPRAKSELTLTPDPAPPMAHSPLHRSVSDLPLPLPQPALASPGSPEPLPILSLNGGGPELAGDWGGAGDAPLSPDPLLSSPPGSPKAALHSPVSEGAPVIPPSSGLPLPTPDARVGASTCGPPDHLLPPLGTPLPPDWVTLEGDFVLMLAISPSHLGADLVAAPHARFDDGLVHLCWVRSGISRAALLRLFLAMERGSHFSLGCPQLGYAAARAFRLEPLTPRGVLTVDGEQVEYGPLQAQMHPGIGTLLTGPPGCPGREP
# [3] = target: T1, Sphingosine kinase 2 (Homo sapiens); conditions: at 1 µM
# [4] = target: Casein kinase II subunit alpha (Homo sapiens) (UniProt P68400); conditions: at 0.1 µM
# Chain of Casein kinase II subunit alpha (Homo sapiens) (P68400 whole entry, looked up): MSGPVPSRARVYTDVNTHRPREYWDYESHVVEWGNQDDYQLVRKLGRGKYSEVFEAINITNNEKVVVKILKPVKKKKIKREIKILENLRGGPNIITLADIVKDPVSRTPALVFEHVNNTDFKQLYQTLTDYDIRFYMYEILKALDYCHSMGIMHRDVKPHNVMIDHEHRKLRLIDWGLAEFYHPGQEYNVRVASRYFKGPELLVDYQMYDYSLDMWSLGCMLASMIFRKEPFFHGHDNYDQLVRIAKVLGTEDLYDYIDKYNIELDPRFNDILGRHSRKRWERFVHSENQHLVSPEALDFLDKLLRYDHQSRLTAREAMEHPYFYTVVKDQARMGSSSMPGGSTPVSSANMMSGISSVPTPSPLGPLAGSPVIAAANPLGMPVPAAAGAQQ
# [5] = target: Casein kinase II subunit alpha (Homo sapiens) (UniProt P68400); conditions: at 1 µM
# [6] = target: T2, Inhibitor of nuclear factor kappa-B kinase subunit alpha (Homo sapiens) (UniProt O15111); conditions: at 0.1 µM
# T2 sequence (whole entry): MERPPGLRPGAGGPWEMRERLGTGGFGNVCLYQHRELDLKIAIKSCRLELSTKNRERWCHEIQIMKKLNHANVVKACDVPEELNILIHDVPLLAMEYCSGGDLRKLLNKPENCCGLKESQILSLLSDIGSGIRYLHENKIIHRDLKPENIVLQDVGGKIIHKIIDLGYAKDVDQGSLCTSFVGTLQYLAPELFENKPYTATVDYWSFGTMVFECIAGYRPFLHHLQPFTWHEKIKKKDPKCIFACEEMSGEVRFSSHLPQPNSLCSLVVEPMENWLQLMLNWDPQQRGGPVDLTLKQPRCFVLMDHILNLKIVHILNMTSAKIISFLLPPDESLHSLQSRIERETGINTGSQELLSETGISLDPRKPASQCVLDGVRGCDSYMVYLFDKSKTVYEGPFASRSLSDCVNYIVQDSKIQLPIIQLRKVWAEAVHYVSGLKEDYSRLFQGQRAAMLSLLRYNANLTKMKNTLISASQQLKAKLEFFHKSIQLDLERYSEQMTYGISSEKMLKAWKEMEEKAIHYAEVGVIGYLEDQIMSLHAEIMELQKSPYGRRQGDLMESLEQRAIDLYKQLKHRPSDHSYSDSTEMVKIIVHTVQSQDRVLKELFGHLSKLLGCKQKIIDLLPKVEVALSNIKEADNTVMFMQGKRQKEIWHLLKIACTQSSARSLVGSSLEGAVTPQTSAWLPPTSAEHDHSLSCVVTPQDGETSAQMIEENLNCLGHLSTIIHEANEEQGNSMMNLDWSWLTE
# [7] = target: T2, Inhibitor of nuclear factor kappa-B kinase subunit alpha (Homo sapiens); conditions: at 1 µM
# [8] = target: T3, Inhibitor of nuclear factor kappa-B kinase subunit beta (Homo sapiens) (UniProt O14920); conditions: at 0.1 µM
# T3 sequence (whole entry): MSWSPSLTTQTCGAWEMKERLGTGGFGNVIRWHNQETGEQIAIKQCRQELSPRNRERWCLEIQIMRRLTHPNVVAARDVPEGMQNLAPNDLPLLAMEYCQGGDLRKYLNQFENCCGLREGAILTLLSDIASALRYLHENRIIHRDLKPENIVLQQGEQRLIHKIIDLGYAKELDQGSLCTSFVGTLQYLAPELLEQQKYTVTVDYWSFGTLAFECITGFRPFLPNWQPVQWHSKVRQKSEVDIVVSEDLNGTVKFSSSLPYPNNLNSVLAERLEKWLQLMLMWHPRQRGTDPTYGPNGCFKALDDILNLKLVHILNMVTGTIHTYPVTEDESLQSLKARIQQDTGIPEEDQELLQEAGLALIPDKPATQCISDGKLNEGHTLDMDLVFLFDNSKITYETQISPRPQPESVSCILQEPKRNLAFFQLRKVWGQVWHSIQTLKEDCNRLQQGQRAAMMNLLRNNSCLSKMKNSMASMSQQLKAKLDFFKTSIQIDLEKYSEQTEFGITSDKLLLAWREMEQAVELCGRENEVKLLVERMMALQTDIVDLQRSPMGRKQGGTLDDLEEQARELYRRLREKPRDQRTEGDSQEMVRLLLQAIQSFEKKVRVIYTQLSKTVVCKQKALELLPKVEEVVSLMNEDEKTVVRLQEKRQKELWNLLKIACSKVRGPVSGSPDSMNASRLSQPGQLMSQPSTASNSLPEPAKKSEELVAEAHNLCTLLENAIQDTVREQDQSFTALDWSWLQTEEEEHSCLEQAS
# [9] = target: T3, Inhibitor of nuclear factor kappa-B kinase subunit beta (Homo sapiens); conditions: at 1 µM
# [10] = target: T4, Inhibitor of nuclear factor kappa-B kinase subunit epsilon (Homo sapiens) (UniProt Q14164); conditions: at 0.1 µM
# T4 sequence (whole entry): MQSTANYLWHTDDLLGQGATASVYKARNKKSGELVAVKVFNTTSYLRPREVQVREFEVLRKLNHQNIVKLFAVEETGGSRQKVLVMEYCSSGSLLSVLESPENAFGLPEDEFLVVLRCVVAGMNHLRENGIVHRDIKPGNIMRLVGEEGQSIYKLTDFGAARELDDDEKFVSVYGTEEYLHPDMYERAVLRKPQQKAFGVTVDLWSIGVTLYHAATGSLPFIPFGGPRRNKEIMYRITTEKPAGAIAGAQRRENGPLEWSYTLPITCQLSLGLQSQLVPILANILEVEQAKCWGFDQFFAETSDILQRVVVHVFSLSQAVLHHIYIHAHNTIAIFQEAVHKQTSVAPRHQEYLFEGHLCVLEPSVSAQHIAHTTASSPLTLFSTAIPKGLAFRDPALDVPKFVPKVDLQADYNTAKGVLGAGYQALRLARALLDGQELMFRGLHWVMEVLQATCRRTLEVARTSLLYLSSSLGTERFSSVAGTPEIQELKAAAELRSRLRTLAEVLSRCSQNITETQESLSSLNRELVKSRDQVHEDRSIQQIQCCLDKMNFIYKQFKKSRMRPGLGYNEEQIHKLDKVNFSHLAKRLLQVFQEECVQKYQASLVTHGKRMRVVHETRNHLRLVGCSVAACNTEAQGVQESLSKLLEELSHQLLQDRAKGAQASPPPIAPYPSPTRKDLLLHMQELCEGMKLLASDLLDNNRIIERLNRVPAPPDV
# [11] = target: T4, Inhibitor of nuclear factor kappa-B kinase subunit epsilon (Homo sapiens); conditions: at 1 µM
# [12] = target: T5, Serine/threonine-protein kinase Nek1 (Homo sapiens) (UniProt Q96PY6); conditions: at 0.1 µM
# T5 sequence (whole entry): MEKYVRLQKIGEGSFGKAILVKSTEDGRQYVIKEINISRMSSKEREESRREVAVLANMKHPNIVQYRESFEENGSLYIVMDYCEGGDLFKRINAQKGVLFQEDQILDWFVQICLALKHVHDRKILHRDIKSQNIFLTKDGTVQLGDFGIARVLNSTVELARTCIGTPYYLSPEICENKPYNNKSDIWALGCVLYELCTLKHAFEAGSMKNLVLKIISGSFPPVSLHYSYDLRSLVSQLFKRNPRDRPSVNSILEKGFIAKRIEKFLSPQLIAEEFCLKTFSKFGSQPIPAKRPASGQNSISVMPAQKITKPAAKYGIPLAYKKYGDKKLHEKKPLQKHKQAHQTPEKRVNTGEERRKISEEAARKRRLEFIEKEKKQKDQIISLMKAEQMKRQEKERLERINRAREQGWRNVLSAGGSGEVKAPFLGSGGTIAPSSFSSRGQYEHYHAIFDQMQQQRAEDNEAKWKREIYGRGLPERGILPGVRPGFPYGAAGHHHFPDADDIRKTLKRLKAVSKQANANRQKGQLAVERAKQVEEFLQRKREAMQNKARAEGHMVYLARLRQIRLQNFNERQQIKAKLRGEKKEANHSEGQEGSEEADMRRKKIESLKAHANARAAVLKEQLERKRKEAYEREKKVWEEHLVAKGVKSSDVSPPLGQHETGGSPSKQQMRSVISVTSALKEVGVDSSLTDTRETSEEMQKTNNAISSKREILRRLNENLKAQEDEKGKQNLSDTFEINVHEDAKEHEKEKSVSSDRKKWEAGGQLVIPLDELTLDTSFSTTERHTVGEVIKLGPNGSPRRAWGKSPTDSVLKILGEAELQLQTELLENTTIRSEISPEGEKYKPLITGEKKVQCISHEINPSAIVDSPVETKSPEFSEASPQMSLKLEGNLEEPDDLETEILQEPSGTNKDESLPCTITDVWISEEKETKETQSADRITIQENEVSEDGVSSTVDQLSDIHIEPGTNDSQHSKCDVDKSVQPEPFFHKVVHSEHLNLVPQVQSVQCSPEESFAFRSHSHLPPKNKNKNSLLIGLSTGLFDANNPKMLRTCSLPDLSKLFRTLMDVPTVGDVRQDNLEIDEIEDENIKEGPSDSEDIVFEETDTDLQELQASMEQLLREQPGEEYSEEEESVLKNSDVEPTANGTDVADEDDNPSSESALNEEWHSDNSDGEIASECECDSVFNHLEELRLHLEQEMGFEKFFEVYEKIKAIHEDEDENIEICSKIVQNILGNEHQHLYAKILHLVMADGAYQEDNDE
# [13] = target: T5, Serine/threonine-protein kinase Nek1 (Homo sapiens); conditions: at 1 µM
# [14] = target: T6, Serine/threonine-protein kinase Nek2 (Homo sapiens) (UniProt P51955); conditions: at 0.1 µM
# T6 sequence (whole entry): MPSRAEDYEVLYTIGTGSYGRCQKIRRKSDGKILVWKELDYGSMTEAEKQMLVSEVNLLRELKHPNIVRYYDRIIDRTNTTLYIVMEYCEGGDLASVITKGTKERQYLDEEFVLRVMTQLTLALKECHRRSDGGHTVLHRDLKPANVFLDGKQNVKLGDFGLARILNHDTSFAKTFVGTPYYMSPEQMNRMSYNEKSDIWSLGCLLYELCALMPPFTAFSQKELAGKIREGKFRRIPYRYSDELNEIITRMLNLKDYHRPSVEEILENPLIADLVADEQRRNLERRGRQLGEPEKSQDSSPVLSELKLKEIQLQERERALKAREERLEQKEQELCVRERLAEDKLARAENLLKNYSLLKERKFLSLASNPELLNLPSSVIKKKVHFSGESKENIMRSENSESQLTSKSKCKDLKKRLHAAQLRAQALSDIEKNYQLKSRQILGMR
# [15] = target: T6, Serine/threonine-protein kinase Nek2 (Homo sapiens); conditions: at 1 µM
# [16] = target: Serine/threonine-protein kinase Nek6 (Homo sapiens) (UniProt Q9HC98); conditions: at 0.1 µM
# Chain of Serine/threonine-protein kinase Nek6 (Homo sapiens) (Q9HC98 whole entry): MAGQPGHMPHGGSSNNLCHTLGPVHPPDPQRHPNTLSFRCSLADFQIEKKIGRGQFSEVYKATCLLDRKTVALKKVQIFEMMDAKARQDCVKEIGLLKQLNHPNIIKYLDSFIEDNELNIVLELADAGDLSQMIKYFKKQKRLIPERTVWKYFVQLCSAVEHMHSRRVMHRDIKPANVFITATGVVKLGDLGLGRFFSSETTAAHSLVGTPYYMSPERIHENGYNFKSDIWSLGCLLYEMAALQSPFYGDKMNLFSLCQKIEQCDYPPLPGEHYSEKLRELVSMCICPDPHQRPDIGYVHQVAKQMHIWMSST
# [17] = target: Serine/threonine-protein kinase Nek6 (Homo sapiens) (UniProt Q9HC98); conditions: at 1 µM
# [18] = target: Serine/threonine-protein kinase Nek7 (Homo sapiens) (UniProt Q8TDX7); conditions: at 0.1 µM
# Chain of Serine/threonine-protein kinase Nek7 (Homo sapiens) (Q8TDX7 whole entry, looked up): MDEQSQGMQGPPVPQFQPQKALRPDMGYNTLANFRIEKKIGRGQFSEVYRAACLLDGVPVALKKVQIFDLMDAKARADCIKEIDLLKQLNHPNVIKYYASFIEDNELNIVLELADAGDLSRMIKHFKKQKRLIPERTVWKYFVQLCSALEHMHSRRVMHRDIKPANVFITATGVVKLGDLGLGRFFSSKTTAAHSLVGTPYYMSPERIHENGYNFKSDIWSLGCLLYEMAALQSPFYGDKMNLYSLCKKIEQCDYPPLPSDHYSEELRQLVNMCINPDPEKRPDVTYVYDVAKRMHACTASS
# [19] = target: Serine/threonine-protein kinase Nek7 (Homo sapiens) (UniProt Q8TDX7); conditions: at 1 µM
# [20] = target: T7, Serine/threonine-protein kinase Nek9 (Homo sapiens) (UniProt Q8TD19); conditions: at 0.1 µM;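 further: reported value is the mean percent inhibition of NEK9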
# T7 sequence (whole entry): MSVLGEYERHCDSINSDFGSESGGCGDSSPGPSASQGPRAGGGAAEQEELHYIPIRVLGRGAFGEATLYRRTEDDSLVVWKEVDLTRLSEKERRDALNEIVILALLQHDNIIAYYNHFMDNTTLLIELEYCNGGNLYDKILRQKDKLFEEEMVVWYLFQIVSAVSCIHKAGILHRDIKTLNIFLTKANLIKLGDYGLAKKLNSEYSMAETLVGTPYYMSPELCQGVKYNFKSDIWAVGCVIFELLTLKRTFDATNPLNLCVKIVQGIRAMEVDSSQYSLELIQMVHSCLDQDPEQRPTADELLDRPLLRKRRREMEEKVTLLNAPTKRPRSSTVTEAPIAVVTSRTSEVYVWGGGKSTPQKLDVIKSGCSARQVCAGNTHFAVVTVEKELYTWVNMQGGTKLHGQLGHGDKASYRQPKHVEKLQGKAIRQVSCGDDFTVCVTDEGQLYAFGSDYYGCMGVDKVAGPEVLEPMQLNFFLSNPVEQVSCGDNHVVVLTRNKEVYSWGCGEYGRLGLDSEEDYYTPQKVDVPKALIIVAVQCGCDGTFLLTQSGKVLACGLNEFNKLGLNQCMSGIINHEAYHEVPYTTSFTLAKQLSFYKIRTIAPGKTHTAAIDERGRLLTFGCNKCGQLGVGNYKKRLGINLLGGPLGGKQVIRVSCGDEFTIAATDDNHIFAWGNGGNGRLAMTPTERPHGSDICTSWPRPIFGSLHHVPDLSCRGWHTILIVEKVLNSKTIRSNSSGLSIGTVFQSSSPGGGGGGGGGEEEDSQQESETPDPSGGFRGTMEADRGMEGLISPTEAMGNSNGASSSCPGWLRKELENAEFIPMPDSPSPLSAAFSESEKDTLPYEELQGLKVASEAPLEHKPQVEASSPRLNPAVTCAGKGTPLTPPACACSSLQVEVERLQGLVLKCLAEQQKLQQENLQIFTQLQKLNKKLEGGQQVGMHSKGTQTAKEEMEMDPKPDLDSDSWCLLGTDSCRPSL
# Chain of Sphingosine kinase 1 (Homo sapiens) (Q9NYA1 whole entry): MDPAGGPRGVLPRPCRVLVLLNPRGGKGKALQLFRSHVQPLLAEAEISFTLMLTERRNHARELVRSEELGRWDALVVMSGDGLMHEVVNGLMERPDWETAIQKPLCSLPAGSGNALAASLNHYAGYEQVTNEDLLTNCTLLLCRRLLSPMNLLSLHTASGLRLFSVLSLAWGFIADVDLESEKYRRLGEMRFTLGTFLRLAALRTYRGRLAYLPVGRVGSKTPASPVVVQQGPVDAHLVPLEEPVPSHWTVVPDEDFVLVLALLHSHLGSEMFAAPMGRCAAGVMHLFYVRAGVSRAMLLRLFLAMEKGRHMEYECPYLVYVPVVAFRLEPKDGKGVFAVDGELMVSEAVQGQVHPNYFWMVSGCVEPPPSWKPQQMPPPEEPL
structure (smiles),measurement,setting,value
COc1cccc(/C=N/Nc2ncnc3c2cnn3-c2cccc(OC)c2)c1,inhibition,[1],0.34%
same,inhibition,[2],-0.71%
same,inhibition,[3],-0.63%
same,inhibition,[4],5.99%
same,inhibition,[5],3.05%
same,inhibition,[6],7.48%
same,inhibition,[7],-3.48%
same,inhibition,[8],6.4%
same,inhibition,[9],6%
same,inhibition,[10],4.37%
same,inhibition,[11],6.73%
same,inhibition,[12],1.81%
same,inhibition,[13],3.93%
same,inhibition,[14],5.68%
same,inhibition,[15],3.79%
same,inhibition,[16],1.07%
same,inhibition,[17],2.21%
same,inhibition,[18],3.9%
same,inhibition,[19],8.57%
same,inhibition,[20],7.75%
